According to publication PMC4336329 (PLoS ONE, 2015):
Screen size: about 310,000 compounds; about 14,000 (4.5%) showed an effect of 50% or more. Effects have a minus sign here. The sample holds strong results, similar compounds and a random draw of the others, so the mix is not that of the screen. *1 amine or outer side, *2 acyl side, *3 side chain or, on linkers, in order; H or OH if unused. Where a SMILES comes first, the peptide text is derived from it. Bridges are numbered along the chain shown (N, C = ends). [ ]: non-standard residue; d: D form. ξ: configuration not given here. hSer(Ph(2-I,4-NO2,6-CO)) = O=C([C@H](CCOc1c(I)cc([N+](=O)[O-])cc1C(=O)[*:3])N[*:1])[*:2]; ξD = NC(CC(=O)O)C(=O)O

Target: human ether-à-go-go-related gene (hERG) potassium channel (human, UniProt Q12809)
Sequence (Q12809 whole entry, looked up): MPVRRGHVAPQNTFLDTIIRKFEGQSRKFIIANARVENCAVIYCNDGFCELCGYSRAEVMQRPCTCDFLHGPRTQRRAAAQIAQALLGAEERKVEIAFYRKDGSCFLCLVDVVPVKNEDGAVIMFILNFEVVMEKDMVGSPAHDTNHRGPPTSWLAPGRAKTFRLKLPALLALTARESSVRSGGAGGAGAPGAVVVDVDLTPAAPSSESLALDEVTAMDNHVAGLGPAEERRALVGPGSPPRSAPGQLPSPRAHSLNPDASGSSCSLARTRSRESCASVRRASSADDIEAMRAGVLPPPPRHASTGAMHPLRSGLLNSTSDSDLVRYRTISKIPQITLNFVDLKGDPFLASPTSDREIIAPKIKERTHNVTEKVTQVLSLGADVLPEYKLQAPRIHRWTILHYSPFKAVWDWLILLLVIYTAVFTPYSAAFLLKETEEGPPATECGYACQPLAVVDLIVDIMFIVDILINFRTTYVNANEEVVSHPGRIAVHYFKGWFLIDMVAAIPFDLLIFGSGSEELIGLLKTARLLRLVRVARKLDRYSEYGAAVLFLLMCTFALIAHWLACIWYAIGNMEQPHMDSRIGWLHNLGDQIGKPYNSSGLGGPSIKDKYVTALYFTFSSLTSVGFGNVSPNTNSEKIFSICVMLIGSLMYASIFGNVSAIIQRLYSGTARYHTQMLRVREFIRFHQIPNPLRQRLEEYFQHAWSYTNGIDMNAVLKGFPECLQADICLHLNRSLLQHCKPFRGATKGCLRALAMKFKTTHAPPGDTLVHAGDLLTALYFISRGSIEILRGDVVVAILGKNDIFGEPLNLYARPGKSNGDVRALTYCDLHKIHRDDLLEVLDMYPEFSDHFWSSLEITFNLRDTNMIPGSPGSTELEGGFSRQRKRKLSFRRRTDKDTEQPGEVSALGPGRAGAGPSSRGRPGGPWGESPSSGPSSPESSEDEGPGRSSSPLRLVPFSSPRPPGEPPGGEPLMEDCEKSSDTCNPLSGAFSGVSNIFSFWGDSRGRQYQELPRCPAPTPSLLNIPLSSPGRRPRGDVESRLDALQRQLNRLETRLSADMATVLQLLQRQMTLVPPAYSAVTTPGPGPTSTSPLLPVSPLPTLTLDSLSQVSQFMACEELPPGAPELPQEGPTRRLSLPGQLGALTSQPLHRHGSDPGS
Assay: primary screen, population patch clamp on CHO cells stably expressing hERG; higher = less effect of the substance
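Further: peak tail current of the secondary pulse compared with the same well before compound.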

SMILES	hERG current change (%, negative = inhibition) at 10uM [%]
CSc1ccc(CNC(=O)C2Cc3cc(S(=O)(=O)N4CCCC4)ccc3N2C(C)=O)cc1 (stereo not shown)	-38.2
COc1cccc(/C=C/C(=O)OCC(=O)c2c[nH]c3ccccc23)c1OC	9.29
CCn1c(CN2CCN(C(=O)c3ccco3)CC2)nc2c1c(=O)n(C)c(=O)n2C	-16.4
CC1(c2ccccc2)NC(=O)N(CC(=O)Nc2nc(-c3ccccn3)cs2)C1=O (stereo not shown)	0.219
Cc1nn(Cc2ccc(Cl)cc2)c2sc(C(=O)O)cc12	31.1
CCN1CCN(CCCN(Cc2ccco2)C(=S)Nc2ccc(Cl)cc2)CC1	-64.2
N#C/C(=C\c1ccc(OC(F)F)cc1)C(=O)N1CCCCC1	-21.8
Cc1cccc(NC(=O)CSCC(=O)Nc2ccccc2N2CCCCC2)c1	-1.89
CC(=O)c1ccc(OC(=O)Cc2cccc3ccccc23)cc1	3.13
Cc1ccc(C)c(S(=O)(=O)N/N=C/c2ccc(N(C)C)cc2)c1	16.1
Cc1c(C(=O)N2CCN(CCc3ccccn3)CC2)oc2ccc(F)cc12	-72.1
COC1CCN(Cc2cn(Cc3ccccc3)nc2-c2cc3ccccc3o2)CC1	-71.9
O=C(c1ccc(C(F)(F)F)cc1)C1CCCN(C(=O)CN2CCCC2=O)C1 (stereo not shown)	0.525
Cc1c(-c2ccccc2)oc2c(C(=O)N3CCN(c4ccc([N+](=O)[O-])cc4)CC3)cccc2c1=O	-75.4
COc1ccc(C2=NN(C(=O)CN3CCCC3)C(c3ccc(OC)cc3)C2)cc1 (stereo not shown)	-40.7
COc1ccc(S(=O)(=O)Cc2ccc(C(=O)NCCCN3CCc4ccccc4C3)o2)cc1	-51.2
CC1CN(CC(O)COc2ccc(C(C)C)cc2)CC(C)O1.Cl (stereo not shown)	-14.3
COc1ccc(C2(C(=O)Nc3ccc(C)c(C)c3)CCOCC2)cc1	6.97
COCc1ccc(CN2CCC(N3CCC(C(=O)N4CCCC4)CC3)CC2)o1	8.86
CCOc1ccccc1C(=O)OCC(=O)NCC1CCCCC1	-7.31
COc1ccc(OC)c(C2(O)CSC(=Nc3cccnc3)N2Cc2ccco2)c1 (stereo not shown)	-16.3
Cc1cc(F)ccc1NCc1cc2c(cc1[N+](=O)[O-])OCO2.O=C(O)C(=O)O	7.77

SMILES	hERG current change (%, negative = inhibition) at 10uM [%]
COc1cccc(NC(=O)N(CCCN2CCOCC2)C(C)c2cc3ccccc3o2)c1 (stereo not shown)	-62.5
O=C(CSc1ccc2ccccc2c1)NC1CCCc2ccccc21 (stereo not shown)	8.2
COCCNC(=O)Cc1cn(C)c2ccccc12	4.15
COC(=O)CSC1=C(C#N)C(c2cccc(F)c2)CC(=O)N1 (stereo not shown)	9.97
COC(=O)c1ccc(N2CCN(C)CC2)c(NC(=O)c2sc3ccccc3c2Cl)c1	13.1
OCCC1CN(Cc2nc(-c3ccc(F)cc3)cs2)CCN1CCc1ccccc1 (stereo not shown)	-80.6
Cc1ccccc1-c1nc(CN2CCC(C(=O)NC3CCCCC3)CC2)c(C)o1	-67.7
O=C(CSc1ccc(Cl)cc1)Nc1ccccc1N1CCN(C(=O)c2ccc(Cl)cc2)CC1	-10.7
O=C(NCCc1ccco1)C(=O)NCC1OCCCN1S(=O)(=O)c1ccccc1 (stereo not shown)	-1.76
C[n+]1cn(Cc2cc(Cl)ccc2OC(F)F)c2ccccc21.[Br-]	2.96
CC(C)CN1CCN(Cc2ccc3ncccc3c2)CC1CCO (stereo not shown)	-13.2
COc1ccccc1CCNC(=O)CCn1c(=O)c2cccn2c2ccc(F)cc21	5.9
O=C(NCC(=O)N1CCOCC1)c1ccc(Br)o1	17.4
COc1cc(CCC(=O)OCc2ccccc2C#N)cc(OC)c1OC	7.42
COc1ccc(Cl)cc1C(=O)OCC(=O)Nc1cccnc1Cl	15.8
CCOC(=O)c1ccc(NC(=S)N(CCCN2CCN(C)CC2)Cc2cccs2)cc1	-65.4
NC(=O)c1c(NC(=O)C2c3ccccc3Oc3ccccc32)sc2c1CCCCC2	6.4
COc1cccc(CN2CCN(Cc3cccc(Br)c3)CC2)c1OC.O=C(O)C(=O)O	-21.2
O=C(c1ccc2nc3ccc(Cl)cc3c(=O)n2c1)N1CCOCC1	-55.3
COc1ccc(NC(=O)CN2CCN(c3ccccc3Cl)CC2)cc1	-61.4
CCOCCCn1c(SCC(=O)Nc2ccccc2)nc2ccccc2c1=O	-29.4
O=c1[nH]nc(Cc2ccccc2)c2ccccc12	4.16

SMILES	hERG current change (%, negative = inhibition) at 10uM [%]
Cc1ccc(NC(=O)/C(=C\c2cccc([N+](=O)[O-])c2)NC(=O)c2cccs2)cc1	-1.85
O=C1CN(C(=O)c2ccccc2F)C(c2ccc(F)cc2)c2cc(F)ccc2N1 (stereo not shown)	-11.7
Cc1cccc(N(Cc2ccccc2)C(=O)c2cccc(S(=O)(=O)N3CC(C)OC(C)C3)c2)c1 (stereo not shown)	-9.56
CN(C)C=O.O=C(OCC(=O)N1CCCc2ccccc21)C1CCN(S(=O)(=O)c2cccs2)CC1	-71.1
O=C(NCc1cccs1)c1cc(-c2cccc(Cl)c2)on1	-16.1
O=C(Nc1cccc(F)c1)c1ccc(S(=O)(=O)NCC2CCCO2)cc1 (stereo not shown)	-12.2
COC(=O)NCC(c1ccco1)N1CCN(c2ccc(F)cc2)CC1 (stereo not shown)	-1.75
Cc1ccc(C(=O)N2CCN(c3cnn(C)c(=O)c3Cl)CC2)cc1	-31.1
CNc1nc(-c2ccc(OC)cc2)c(-c2ccc(OC)cc2)s1	-12.7
Cc1ccc(C(=O)Nc2ccccc2N2CCCC2)cc1S(=O)(=O)N1CCOCC1	-51.2
COc1ccccc1C(=O)N(CCC1CCCN1C)c1nc2ccccc2s1 (stereo not shown)	-50.9
Cc1nc2ccccc2c(=O)n1C1CCCCCC1	-7.64
CCn1c(SCC(=O)c2ccccc2)nnc1-c1cccs1	-14.8
CCN(Cc1nc2ccccc2c(=O)[nH]1)Cc1cc(=O)oc2cc(C)c(C)cc12	-41.4
CCC1(CC)C(=O)C2=C3C1[C@H](C(=O)OC)C=C(C(=O)OC)C[C@H]3[C@H]1C(=O)NC(=O)[C@H]1[C@H]2C (stereo partly shown)	3.57
NS(=O)(=O)c1ccc(CCNC(=O)C2CCN(S(=O)(=O)c3cnc[nH]3)CC2)cc1	-2.97
CCN(CC(=O)Nc1cc(OC)ccc1OC)Cc1nc2ccccc2c(=O)[nH]1	-8.33
COc1ccc(S(=O)(=O)NC2CC(C)(C)NC(C)(C)C2)c2ccccc12	6.47
CC(NC(=O)c1cccc(S(=O)(=O)N2CCc3ccccc32)c1)c1ccco1 (stereo not shown)	-48
CCOc1ccc(Cl)cc1CNCCc1ccc(F)cc1.Cl	-48
O=C(Cc1ccc(Cl)cc1)N/N=C/c1ccncc1	-27.3
Cn1c(=O)cc(SCC(=O)NCCCN2CCN(c3ccccc3F)CC2)c2ccccc21	-55.5

SMILES	hERG current change (%, negative = inhibition) at 10uM [%]
CCc1cc(=O)oc2cc(OS(C)(=O)=O)ccc12	-5.44
CCOc1ccccc1NC(=O)CSc1nnc2ccc(-c3ccncc3)nn12	-54.3
Cc1cc(C)nc(SCCC(=O)Nc2ccc(F)cc2)n1	7.84
Cc1ccc(CN2CCN(CCCn3cccn3)CC2CCO)cc1 (stereo not shown)	-66.9
CCCCOc1ccc(C(O)(CCN2CCOCC2)c2ccccc2)cc1.Cl (stereo not shown)	-21.7
Br.CCOC(=O)CN1C2=NCCN2c2ccccc21	18.1
CCN(CC)CCN(C(=O)c1ccc(Br)s1)c1nc2cc3c(cc2s1)OCCO3.Cl	-1.19
Cc1ccc(N=CC2=C(O)CC(c3ccccc3Cl)CC2=O)cc1 (stereo not shown)	-6.91
CC(OC(=O)CSc1ccc([N+](=O)[O-])cc1)C(=O)NC1CC1 (stereo not shown)	-14.7
NC(=O)C(CC(=O)O)NC(=O)[C@@H]1CCOc2c(I)cc([N+](=O)[O-])cc2C(=O)N[C@@H](CCC(=O)O)C(=O)N[C@@H](CO)C(=O)N1 (stereo partly shown) (ES[hSer(Ph(2-I,4-NO2,6-CO))][ξD]-NH2; lactam N-3)	-5.73
COc1cc(C(=O)N/N=C/c2cc([N+](=O)[O-])cs2)cc(OC)c1OC	-8.26
O=C(c1cc(S(=O)(=O)N2CCOCC2)ccc1F)N(CCc1ccccc1)Cc1ccccc1	-4.37
CC(NC(=O)C1CCN(S(=O)(=O)c2cnc[nH]2)CC1)c1ccccc1 (stereo not shown)	3.81
COc1cc(C(C)=O)ccc1OCC(O)CN1CCN(c2ccccn2)CC1 (stereo not shown)	-9.62
COc1ccc(CCNC(=O)CSCc2ccc([N+](=O)[O-])cc2)cc1OC	-37.5
Cc1cc(C)cc(N=c2c([N+](=O)[O-])nn(-c3cccc(Cl)c3)n2O)c1	-6.03
Cc1cc2nc(N3CCN(C(=O)c4ccco4)CC3)sc2cc1C	0.152
CC(C)(C)OC(=O)NCCCC[C@H](NC(=O)c1[nH]cnc1C(=O)Nc1ccccc1)C(=O)OC(C)(C)C	15.6
Cc1nc(Nc2ccc(C(=O)O)cc2)nc(Nc2ccc(C(=O)O)cc2)c1[N+](=O)[O-]	15.3
Cc1cc(C)c2nc(N3CCC(C(=O)NCc4ccccn4)CC3)sc2c1	-25.3
CC(=O)N1c2ccc(S(=O)(=O)N3CCCC(C(=O)NCc4ccccc4)C3)cc2CC1C (stereo not shown)	13.7
C[C@@H](CN1C2=NC[C@H](C)N2C[C@H]1Cc1ccc(O)cc1)NC(=O)CCC1CCCCC1	-11.9
